Some test systems named below: RPMI-8226 leukemia; OVCAR-8 ovarian; OVCAR-5 ovarian; OVCAR-4 ovarian; SK-OV-3 ovarian; IGROV1 ovarian; OVCAR-3 ovarian; HS 578T breast; NCI/ADR-RES ovarian; T-47D breast; BT-549 breast; MDA-MB-435 melanoma; MCF7 breast; HCT-116 colon; HCC-2998 colon; KM12 colon; SW-620 colon.
Experiment in all cases: NCI-60 one-dose screen, 48 h (100 = growth as untreated, 0 = no growth, -100 = all killed)
Settings in all cases: 10 µM

Consider nine molecules from PubChem BioAssay (NCI).

Compounds without any hit were thinned out: in the full panel of roughly 83,000, 20% have a hit.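 A percent growth of 40 corresponds to 60% growth inhibition; 0 means no net growth; -100 means all cells died. Active threshold: below 10.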 Unmarked numbers belong to inactive results. The source made the active and inactive calls.

Regarding `CC(=O)CSC(C)=O`, the growth in the test on RPMI-8226 leukemia is 93.2%; with OVCAR-8 ovarian it was 108%; in the test on OVCAR-5 ovarian it was 106%; with OVCAR-4 ovarian it was 98%; in the test on SK-OV-3 ovarian, 110%; with IGROV1 ovarian it was 99.2%. Further, the growth was 115% in the test on OVCAR-3 ovarian; 101% in the test with HS 578T breast; 111% in the test on NCI/ADR-RES ovarian; 103% in the test with T-47D breast; 105% in the test with BT-549 breast; 96.5% with MDA-MB-435 melanoma. For the same molecule, the growth in the test with MCF7 breast was 93%; in the test on HCT-116 colon, 98%; in the test on HCC-2998 colon, 110%; in the test with KM12 colon it was 107%.

On to `COc1cc(-c2cc(/C=C/C(=O)c3ccc(N)cc3)[nH]n2)cc(OC)c1OC`, for which the growth was -26.5% (active) in the test on RPMI-8226 leukemia; -53.4% (active) in the test on OVCAR-8 ovarian; -15% (active) with OVCAR-5 ovarian; 26.8% with OVCAR-4 ovarian; 27.2% in the test with SK-OV-3 ovarian; 18.1% with IGROV1 ovarian. Moreover, the growth with OVCAR-3 ovarian is -45.9% (active); in the test on HS 578T breast, 19.2%; with NCI/ADR-RES ovarian, 64.7%; in the test on T-47D breast, 5.11% (active); in the test with BT-549 breast, -28.7% (active); in the test on MDA-MB-435 melanoma, 6.15% (active). For the same molecule, the growth was -38.1% (active) with SW-620 colon, -81.5% (active) in the test on HCT-116 colon, -75.4% (active) in the test with HCC-2998 colon and -35.1% (active) in the test with KM12 colon.

For the molecule `O=C(Nc1cccc(-n2cc(-c3ccncc3)c(-c3ccc(O)c(Cl)c3)n2)c1)Nc1ccc(Cl)c(Cl)c1`, the growth is -30.8% (active) in the test on RPMI-8226 leukemia; -24.9% (active) in the test on OVCAR-8 ovarian; 31.4% with OVCAR-5 ovarian; 13.8% with OVCAR-4 ovarian; 19% in the test on SK-OV-3 ovarian; -0.387% (active) with IGROV1 ovarian. The growth in the test on OVCAR-3 ovarian is -16.5% (active); with HS 578T breast it was -0.243% (active); in the test on NCI/ADR-RES ovarian, 17.9%; with T-47D breast it was -3.41% (active); in the test on BT-549 breast, 1.9% (active); in the test on MDA-MB-435 melanoma, -16.7% (active). Moreover, the growth was -0.812% (active) in the test with MCF7 breast, 1.72% (active) in the test on HCT-116 colon, 20.5% in the test on HCC-2998 colon and 0.41% (active) in the test on KM12 colon.

Take `Nc1c(C(=O)Nc2cccc(Br)c2)sc2nc3c(cc12)C(O)CCC3` (stereo not drawn): the growth with RPMI-8226 leukemia is 14.7%; in the test with OVCAR-8 ovarian, 30.6%; in the test with OVCAR-5 ovarian it was 60.4%; in the test with OVCAR-4 ovarian, 65.8%; with SK-OV-3 ovarian it was 21.8%; with IGROV1 ovarian, 27.9%. Also, the growth in the test on OVCAR-3 ovarian was -18.2% (active); with HS 578T breast, 28.3%; in the test on NCI/ADR-RES ovarian, 24.5%; in the test with T-47D breast, 47.4%; in the test on BT-549 breast it was 45.2%; in the test with MDA-MB-435 melanoma it was -42.1% (active). Moreover, the growth in the test on MCF7 breast is 21%; with HCT-116 colon, 16.4%; in the test on HCC-2998 colon, 31.5%; in the test with KM12 colon, 22.8%.

`Cc1ccc2oc3nc(C)c(C(=O)NCc4ccccc4)cc3c(=O)c2c1`: the growth in the test with RPMI-8226 leukemia is 86.1%; with OVCAR-8 ovarian, 92.5%; with OVCAR-5 ovarian, 86.8%; in the test with OVCAR-4 ovarian it was 85.3%; with SK-OV-3 ovarian, 116%; in the test with IGROV1 ovarian, 103%. Further, the growth is 99.7% with OVCAR-3 ovarian; 106% in the test on HS 578T breast; 63.4% with NCI/ADR-RES ovarian; 63.5% in the test with T-47D breast; 95.1% in the test with BT-549 breast; 65.5% in the test on MDA-MB-435 melanoma. Besides, the growth in the test on MCF7 breast is 45.6%; with HCT-116 colon, 60.6%; in the test with HCC-2998 colon, 35.4%; with KM12 colon it was 28.6%.

On to `O=C(C[P+](c1ccccc1)(c1ccccc1)c1ccccc1)C[P+](c1ccccc1)(c1ccccc1)c1ccccc1`, for which the growth in the test with RPMI-8226 leukemia is -40.6% (active); with OVCAR-8 ovarian, -42.1% (active); with OVCAR-5 ovarian it was -94.9% (active); in the test on OVCAR-4 ovarian, -55.8% (active); with SK-OV-3 ovarian, -3.83% (active); in the test on IGROV1 ovarian, -69.3% (active). The growth with OVCAR-3 ovarian was -92.9% (active); in the test on HS 578T breast, -5.42% (active); in the test on NCI/ADR-RES ovarian, 1.56% (active); in the test with T-47D breast, -45.2% (active); with BT-549 breast it was -89.2% (active); with MDA-MB-435 melanoma, -80.6% (active). The growth in the test on MCF7 breast was -69.8% (active); with HCT-116 colon, -93.3% (active); in the test on HCC-2998 colon it was -83.9% (active); in the test on KM12 colon it was -75.5% (active).

Consider `c1ccc(C(NC2CC3CCC2C3)c2ccccc2)cc1` (stereo not drawn), for which the growth in the test with RPMI-8226 leukemia is 96.2%; in the test with OVCAR-8 ovarian, 105%; in the test on OVCAR-5 ovarian it was 101%; in the test with OVCAR-4 ovarian, 108%; in the test with SK-OV-3 ovarian it was 95.9%; in the test on IGROV1 ovarian, 109%. Further, the growth in the test with OVCAR-3 ovarian is 114%; in the test on HS 578T breast, 111%; in the test with NCI/ADR-RES ovarian, 103%; with T-47D breast it was 99.9%; with BT-549 breast, 78.4%; with MDA-MB-435 melanoma, 91.6%. The growth in the test with MCF7 breast was 98.4%; in the test on HCT-116 colon, 89.9%; in the test with HCC-2998 colon, 102%; in the test with KM12 colon, 95%.

On to `CSc1nn(-c2ccccc2)c2ncnc(Oc3ccccc3)c12`, for which the growth was 84.5% in the test on RPMI-8226 leukemia; 99% with OVCAR-8 ovarian; 96.2% in the test with OVCAR-5 ovarian; 86.9% in the test on OVCAR-4 ovarian; 104% in the test on SK-OV-3 ovarian; 87.4% in the test with IGROV1 ovarian. In addition, the growth in the test on OVCAR-3 ovarian is 91.2%; in the test on HS 578T breast, 148%; in the test with NCI/ADR-RES ovarian, 96.6%; with T-47D breast, 87.7%; with BT-549 breast, 94.5%; in the test on MDA-MB-435 melanoma, 102%. For the same molecule, the growth was 107% in the test on MCF7 breast, 85.4% in the test with HCT-116 colon and 102% with HCC-2998 colon.

Consider `N#CCCN(NC(=O)OCc1ccccc1)C(=O)OCc1ccccc1`, for which the growth with RPMI-8226 leukemia was 110%; with OVCAR-8 ovarian it was 99%; in the test with OVCAR-5 ovarian, 108%; in the test on OVCAR-4 ovarian it was 111%; in the test with SK-OV-3 ovarian, 122%; with IGROV1 ovarian, 118%. Moreover, the growth is 118% in the test with OVCAR-3 ovarian; 103% in the test with HS 578T breast; 105% in the test with NCI/ADR-RES ovarian; 109% with T-47D breast; 109% with BT-549 breast; 105% in the test on MDA-MB-435 melanoma. Further, the growth in the test on MCF7 breast was 107%; in the test with HCT-116 colon, 95.4%; in the test with HCC-2998 colon, 106%; with KM12 colon it was 109%.
